High-throughput results: PubChem BioAssay, Sanford-Burnham Center for Chemical Genomics
The full list was thinned out, with hits kept by preference.
Artemis inh – Artemis endonuclease inhibitors, primary screen, biochemical, fluorescence intensity, FAM/BHQ-1 hairpin substrate; Protein artemis (Homo sapiens), Q96SD1; inhibition, % at 10 µM; recombinant Artemis, quenched FAM hairpin cleavage fluorescence; 30,000 compounds, 0.78% hits;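 active = at 10 µM dose, at least 30% inhibition, measured as corrected fluorescence normalized to stimulator and neutral control wells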
Target sequence (Q96SD1 whole entry, looked up): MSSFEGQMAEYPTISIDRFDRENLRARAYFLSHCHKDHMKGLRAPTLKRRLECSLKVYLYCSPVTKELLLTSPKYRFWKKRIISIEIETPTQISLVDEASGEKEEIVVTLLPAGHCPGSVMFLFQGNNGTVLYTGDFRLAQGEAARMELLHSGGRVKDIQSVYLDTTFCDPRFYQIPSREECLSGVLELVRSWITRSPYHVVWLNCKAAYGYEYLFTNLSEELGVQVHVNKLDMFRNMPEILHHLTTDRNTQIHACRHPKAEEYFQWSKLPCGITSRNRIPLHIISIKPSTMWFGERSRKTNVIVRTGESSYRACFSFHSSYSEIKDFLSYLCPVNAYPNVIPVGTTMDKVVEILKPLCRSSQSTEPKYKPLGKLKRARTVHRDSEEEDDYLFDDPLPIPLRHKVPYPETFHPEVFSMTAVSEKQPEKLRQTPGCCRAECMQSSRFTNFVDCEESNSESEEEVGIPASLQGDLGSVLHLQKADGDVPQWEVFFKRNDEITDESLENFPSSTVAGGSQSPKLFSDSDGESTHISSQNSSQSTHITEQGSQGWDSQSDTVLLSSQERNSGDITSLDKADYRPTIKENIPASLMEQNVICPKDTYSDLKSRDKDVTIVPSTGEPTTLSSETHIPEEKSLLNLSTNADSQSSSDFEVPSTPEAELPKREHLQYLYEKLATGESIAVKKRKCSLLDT
* = called active by the depositor.

SMILES	Artemis inh
Cc1c(Cl)cccc1Nc1nc(N)nc(CN2CCCCCC2)n1	4
CC(C)c1nc2sc3c(SCC(=O)NCc4ccco4)ncnc3c2c2c1CCC2	29
Cc1[nH]n2c(=O)c3c(nc2c1-c1ccc(Cl)cc1)CCC3	8
Cc1sc2ncnc(Oc3ccc(-n4ccnc4)cc3)c2c1C	7
CCOC(=O)N1CCN(c2ccc(C(=O)c3ccccc3)cc2F)CC1	0
Cc1cc(C)c(S(=O)(=O)Nc2ccc[nH]c2=O)c(C)c1	-7
Cc1ccc(NS(=O)(=O)c2ccc(NC(=O)[C@@H]3CCCC[C@@H]3C(=O)O)cc2)c(C)c1	-2
CCOC(=O)c1c(NC(=O)C2c3ccccc3Oc3ccccc32)sc(C(=O)N(CC)CC)c1C	0
O=C(CN1C(=O)c2ccccc2S1(=O)=O)N1CCc2ccccc2C1	-15
CC1CCc2nc(NC(=O)CN3CCN(c4ccccc4)CC3)sc2C1 (stereo unspecified)	5
CCCCCCOc1ccc(/C(N)=N/O)cc1	-7
Cc1ccccc1CSc1nccn1-c1ccccc1	3
C=CCOC(=O)c1cc(-c2ccc(/C=C3\C(=O)NC(=O)C(C#N)=C3C)o2)ccc1Cl	36*
CCOC(=O)c1cncc(C(=O)O)c1	-10
CCN(CC)c1ccc(/C=N/Nc2nc3ccccc3[nH]2)c(O)c1	38*
Cc1c(-c2nc(N)nc(Nc3ccccc3)n2)oc2ccccc12	52*
O=C(NCCCNC(=O)c1ccco1)c1ccco1	7
Cc1onc(-c2ccccc2)c1C(=O)N1CC(C)OC(C)C1 (stereo unspecified)	-3
CC(=O)N(C)C1(c2nnnn2CCOC(=O)Nc2cccc3ccccc23)CCCC1	3
CCOC(=O)c1cc(C(=O)OCC)c2cccc(C)n2c1=O	3
Nc1ccc2oc(-c3cccc4ccccc34)nc2c1	-2
COCCn1nnnc1C(c1ccc(OC)c(OC)c1)N1CCN(c2nc3ccccc3s2)CC1 (stereo unspecified)	-5
O=C(Cc1ccccc1)NC(Nc1ccccc1)C(Cl)(Cl)Cl (stereo unspecified)	31*
CCC1(C)N=c2c(c(=O)n(C)c(=O)n2C)=NO1 (stereo unspecified)	8
O=C(Cn1cnc2c(cnn2-c2ccc(F)cc2)c1=O)OCc1ccccc1	-1
SMILES	Artemis inh
O=C(NCCCN1CCCC1=O)c1ccc(Cl)c(NS(=O)(=O)c2ccc(F)cc2)c1	-8
Cc1noc(C)c1S(=O)(=O)N(CCc1ccccc1)Cc1ccccc1	9
O=C(O)CCC(=O)Nc1nc(-c2ccccc2)cs1	2
Cc1cc(-c2csc(N)n2)c(C)n1C	32*
Fc1ccc(Sc2cc(Cl)c(-c3ccccc3)nn2)cc1	18
COc1ccc(NC(=S)NCc2ccco2)c(OC)c1	9
CCOc1ccccc1-n1c(SCC(=O)NC(C)CC)nnc1-c1ccoc1C (stereo unspecified)	-1
CCOC(=O)N1CCN(CCC(=O)Nc2ccc(OC(F)(F)F)cc2)CC1	2
CCCCn1c(=NC(=O)c2ccc3c(c2)OCO3)c(C#N)cc2c(=O)n3cccc(C)c3nc21	40*
Cc1noc2ncnc(Oc3ccc(F)cc3)c12	13
O=C(Nc1cccnc1)c1cnn2c(C(F)F)cc(C3CC3)nc12	-4
CCNC(=O)CSc1ncnc2sccc12	-5
CCOC(=O)c1c(NC(=O)CSc2nncs2)sc(C)c1C	-5
COC(=O)c1ccc(Cl)c(-c2ccc(/C=N/NC(=O)Nc3ccccc3)o2)c1	-2
CSc1nc(N(CCO)CCO)c2sc3nc(-c4ccco4)c4c(c3c2n1)CCC4	46*
CNc1nc(Cl)nc(NC(C)(C)C)n1	0
CCN(CC)C(=O)Cn1nc(C)c2ccccc2c1=O	-14
CCC(=O)Nc1ccc2oc(-c3ccccc3Br)nc2c1	-3
Cc1ccc(S(=O)(=O)N2CCSC2c2ccco2)cc1 (stereo unspecified)	2
O=[N+]([O-])c1cc(/C=N/N2CCN(C3c4ccccc4-c4ccccc43)CC2)ccc1Cl	0
COc1ccccc1NC(=O)CN1CCN(CC(=O)Nc2ccc(OCc3ccccc3)cc2)CC1	5
CCC1CCc2c(sc3nc(SCC(=O)NCc4ccco4)n(-c4ccccc4)c(=O)c23)C1 (stereo unspecified)	17
CSc1nc2ccc(S(=O)(=O)NC3CCCCC3)cc2s1	1
CCN1CCc2nc(NC(=O)CC(c3ccccc3)c3ccccc3)sc2C1	39*
O=C(O)CCN1C(=O)/C(=C/c2ccc(-c3nc4ccccc4s3)o2)SC1=S	18
SMILES	Artemis inh
COc1cccc(-c2cc(C(F)(F)F)n3nc(N)nc3n2)c1	-3
Cn1cc(CC(=O)Nc2cccc(C#N)c2)c2ccccc21	-8
CCOc1nc(NCc2ccco2)nc(Nc2ccc(OC)cc2)n1	5
CN=C(Nc1cc(Cl)ccc1Cl)SC1CC(=O)N(c2ccc(C(=O)OC)cc2)C1=O (stereo unspecified)	-1
Cc1sc(NC(=O)C2CCCCC2C(=O)O)c(C(N)=O)c1-c1ccc(C(C)(C)C)cc1 (stereo unspecified)	40*
COc1ccccc1NC(=O)C(=O)N/N=C(\C)CC(=O)Nc1ccc(OCc2ccccc2)cc1	33*
Cc1ccc(-c2nnn(CC(=O)Nc3ccccc3-c3ccccc3)n2)c(-n2cnnn2)c1	5
C/C(CC(=O)Nc1ccccn1)=N\NC(=O)C(=O)Nc1cccc(C)c1	1
N=c1c(C(=O)NCc2ccccc2)cc2c(=O)n3ccccc3nc2n1Cc1ccco1	31*
COc1ccc2c3c(cccc13)N(C)N=C2C	58*
O=C(N/N=C/c1cccs1)c1cc(-c2ccc3ccccc3c2)n[nH]1	34*
Cc1ccc(C(=O)c2cn[nH]c2-c2ccccc2O)cc1	-1
CCOc1ccccc1N1Cc2ccccc2C1	20
CC1CCc2nc(NC(=O)CN3CCOCC3)sc2C1 (stereo unspecified)	7
COc1ccccc1-c1nc(C#N)c(NCc2ccc(F)cc2)o1	15
Cc1cccc(C(=O)N2CCN(c3ccc([N+](=O)[O-])c(NCc4ccco4)c3)CC2)c1	28
Cc1sc(NC(=O)c2ccc(OCC(C)C)cc2)c(C(N)=O)c1-c1ccc(Cl)cc1Cl	4
O=C(COC(=O)C1CC(=O)N(c2ccc3c(c2)OCCO3)C1)Nc1ccc2c(c1)CCC2 (stereo unspecified)	-7
CCn1c(=O)c(C(=O)NCc2ccccn2)c(O)c2ccccc21	-5
O=C(Cc1cn2ccsc2n1)Nc1ccccc1Oc1ccccc1	-1
O=C(Nc1cccc2nsnc12)c1ccc2c(c1)OCO2	2
c1ccc2c(c1)OCC(c1csc3ncnc(N4CCCC4)c13)O2 (stereo unspecified)	4
CCOC(=O)Cc1csc(NC(=O)COc2ccc(N(C)S(=O)(=O)c3cccs3)cc2)n1	1
Cc1ccc(N=Cc2c(O)n(-c3cc(Cl)ccc3N3CCOCC3)c(=O)c3ccccc23)cc1C	6
O=C(N/N=C\c1ccc(COc2ccc([N+](=O)[O-])cc2)o1)c1ccc(Cl)cc1	12
Cc1nc2ccccc2nc1N1CCOCC1	4
c1ccc(-c2ccc(C3=Nn4c(Cn5nnc6ccccc65)nnc4SC3)cc2)cc1	33*
Cc1[nH]n(-c2ccccc2)c(=O)c1-c1cccc(Cl)c1	7
CC(C)n1c(=S)[nH]c2c1c(=O)[nH]c(=O)n2C	-7
c1ccc(-c2c(-c3ccccc3)n(Cc3ccco3)c3ncnc(NCCCn4ccnc4)c23)cc1	44*
